These results are taken from PubChem BioAssay (EPA / NIEHS).

Molecules are shown by their SMILES. Where “and” joins values, the source holds several entries; their conditions need not be identical. Equal entries are not always repeated. Records with an inconclusive call do not appear. Some compounds were tested as several samples or in several runs, with calls that do not always agree. Calls of active or inactive are those of the source. Rule for the calls, unless noted: active = hit-call score of the fitted dose curve at least 0.9, where 1 is the maximum; inactive = score below 0.9.

Read-out in experiment [1]: Macrophage colony-stimulating factor (MCSF), CSF1 (gene 1435)
Kind of experiment: BSK_IMphg_MCSF: BioMAP Diversity Plus: IMphg Assay for Macrophage colony-stimulating factor (MCSF) Biomarker Activity (AID 2284293). Conditions: primary human endothelial cells with macrophages. An outline of the steps: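 Co-culture of human venular endothelial cells and macrophages, 24 hours of chemical exposure. M-CSF quantified by ELISA, with parallel SRB total-protein staining for cytotoxicity; activity fitted relative to DMSO.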

Read-out in experiment [2]: Interleukin-10 (IL10), IL10 (gene 3586)
Kind of experiment: BSK_IMphg_IL10: BioMAP Diversity Plus: IMphg Assay for Interleukin-10 (IL10) Biomarker Activity (AID 2284294). Conditions: primary human endothelial cells with macrophages. An outline of the steps: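 Human venular endothelial cells cocultured with macrophages, dosed 24 h; IL-10 measured by ELISA, activity relative to DMSO. Cytotoxicity assessed in parallel cultures by sulforhodamine B total-protein staining.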

Experiment [3] is described as follows: BSK_IMphg_SRB.Mphg: Macrophage Viability Assessment in the BioMAP Diversity Plus: IMphg Assay (AID 2284295). The following applies: primary human endothelial cells with macrophages. An outline of the steps: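 Venular endothelial cells co-cultured with macrophages, read 24 h after dosing. Total protein measured by 0.1% SRB staining after 10% TCA fixation, absorbance at 560 nm. Fitted in positive direction against DMSO baseline.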

Read-out in experiment [4]: Thrombomodulin, THBD (gene 7056)
Kind of experiment: BSK_LPS_Thrombomodulin: BioMAP Diversity Plus: LPS Assay for Thrombomodulin Biomarker Activity (AID 2284296). The following applies: primary human HUVEC with PBMC. In outline:
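Human umbilical vein endothelial cells co-cultured with PBMC and stimulated with LPS; cell-surface thrombomodulin measured by ELISA 24 hours after compound. Gain or loss versus DMSO; cytotoxicity checked by SRB staining in parallel cultures.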

Read-out in a further experiment: CD69, CD69 (gene 969)
Nature of the experiment: BSK_LPS_CD69: BioMAP Diversity Plus: LPS Assay for CD69 Biomarker Activity (AID 2284303). The following applies: primary human HUVEC with PBMC. An outline of the steps:
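Human umbilical vein endothelial cells co-cultured with PBMC under LPS stimulation, chemical exposure 24 h; cell-surface CD69 measured by ELISA and fitted in the positive direction versus DMSO.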

The subject of a further experiment is TTR (gene 7276). Nature of the experiment: CCTE_GLTED_hTTR_0.5uM: CCTE's human Transthyretin (hTTR) Inhibition Assay, with 0.5uM TTR, Great Lakes Toxicology and Ecology Division (GLTED) Lab (AID 2284320). An outline of the steps: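 Cell-free displacement assay in which human TTR at 0.5 uM was incubated with test chemical for 2 h. Displacement of the ANSA probe was read by fluorescence at 380 nm excitation/475 nm emission. Loss of signal was fitted in the positive direction versus DMSO.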

Experiment [5] in a line: CCTE_Mundy_HCI_iCellGluta_NOG_NeuriteLength: CCTE's Neurite Outgrowth Assay in iCellGluta cells for Neurite Length, Mundy Lab (AID 2284318; active = hit-call score of the fitted dose curve at least 0.9, where 1 is the maximum). In outline:
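Automated high-content imaging of betaIII-tubulin (Alexa Fluor-488) and Hoechst-stained cells gave neurite length, normalized to the DMSO baseline.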

Experiment [6] is described as follows: CCTE_Mundy_HCI_iCellGluta_NOG_NeuronCount: CCTE's Neurite Outgrowth Assay in iCellGluta cells for Neuron Count, Mundy Lab (AID 2284340; active = hit-call score of the fitted dose curve at least 0.9, where 1 is the maximum;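 note: cells fixed about 48 h after compound addition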). In outline: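 Neuron count read by automated high-content imaging of Hoechst 33342 and betaIII-tubulin/Alexa Fluor-488 labelling in human iPSC glutamatergic neurons. Activity fitted relative to DMSO.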
A short description of experiment [7]: CCTE_Mundy_HCI_iCellGluta_NOG_NeuriteCount: CCTE's Neurite Outgrowth Assay in iCellGluta cells for Neurite Count, Mundy Lab (AID 2284342; active = hit-call score of the fitted dose curve at least 0.9, where 1 is the maximum;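 note: chemical exposure about 48 hours starting 2 hours after plating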).
Experiment [8] can be described thus: Tanguay_ZF_120hpf_MO24: Oregon State University Tanguay Lab 24 Hour Post-fertilization zebrafish Assay for Mortality (AID 2284389). In outline: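 Dechorionated wild-type zebrafish embryos, 1 per well, statically exposed from 6 hpf at 28C, 0.64% DMSO final. Mortality scored as binary present/absent at 24 hpf by brightfield microscopy, relative to DMSO.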
Experiment [9] in a line: Tanguay_ZF_120hpf_CRAN: Oregon State University Tanguay Lab 120 Hour Post-fertilization zebrafish Assay for Craniofacial Malformation (AID 2284397). In outline: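 Dechorionated Tropical 5D wild-type zebrafish embryos, one per well, were statically exposed from 6 to 120 hpf at 28C in 0.64% DMSO, with 5uM trimethyltin chloride as positive control. Craniofacial malformation was scored present/absent by brightfield microscopy, relative to DMSO.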

Experiment [10] is described as follows: Tanguay_ZF_120hpf_MORT: Oregon State University Tanguay Lab 120 Hour Post-fertilization zebrafish Assay for Mortality (AID 2284399). In outline:
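Dechorionated wild-type Tropical 5D zebrafish embryos, one per well from 6 hpf, static exposure to 120 hpf at 28C in sealed dark plates, 0.64% DMSO final. Mortality scored as binary by brightfield at 24 and 120 hpf.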

Experiment [11] is described as follows: Tanguay_ZF_120hpf_EDEM: Oregon State University Tanguay Lab 120 Hour Post-fertilization zebrafish Assay for Edema Malformation (AID 2284400). In outline: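 Dechorionated Tropical 5D wild-type embryos, one per well, statically exposed from 6 to 120 hpf at 28C in 0.64% DMSO. Edema scored present/absent by brightfield microscopy at 120 hpf; dead embryos not scored; fit versus DMSO.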

A short description of experiment [12]: Tanguay_ZF_120hpf_TCHR: Oregon State University Tanguay Lab 120 Hour Post-fertilization zebrafish Assay for Touch Responsive (AID 2284403). An outline of the steps:
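Dechorionated Tropical 5D wild-type zebrafish embryos, one per well from 6 hpf, were statically exposed to 120 hpf at 28 °C (0.64% DMSO). Touch response was scored present/absent at 120 hpf and not scored in dead larvae.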

The nature of experiment [13]: Tanguay_ZF_120hpf_ANY: Oregon State University Tanguay Lab 120 Hour Post-fertilization zebrafish Assay for Any Mortality and Malformation (AID 2284404). In outline: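 Dechorionated Tropical 5D wild-type embryos, one per well from 6 hpf, static exposure in sealed, dark plates at 28C until 120 hpf, 0.64% DMSO final. Brightfield scoring of mortality and malformations as binary presence/absence, pooling 13 morphology endpoints.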

Another experiment concerns IYD (gene 389434). Kind of experiment: CCTE_GLTED_hIYD: CCTE's human Iodotyrosine Deiodinase (xIYD) Inhibition Assay, Great Lakes Toxicology and Ecology Division (GLTED) Lab (AID 2284317; active = hit-call score of the fitted dose curve at least 0.9, where 1 is the maximum;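 note: cell-free human IYD enzyme made in baculovirus insect cells; iodide freed from monoiodotyrosine measured by cerium arsenite color change at 420 nm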). An outline of the steps:
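hIYD: baculovirus-expressed human IYD deiodinated monoiodotyrosine for 3 h with test chemical; free iodide was measured by Sandell-Kolthoff absorbance at 420 nm and normalized to MNT and DMSO/NaOH controls.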

As to `O=C(Cl)C(F)(F)C(F)(F)C(F)(F)C(F)(F)C(F)(F)C(F)(F)F`, the outcome in [1] is “inactive”; in experiment [2] it was “inactive”; in experiment [3], “inactive”; in [4], “inactive”; in the experiment with CD69, CD69 (gene 969), “inactive”. The AC50 in experiment [2] is 7.98 µM (active) and 7.26 µM (active); in the experiment on TTR (gene 7276), 0.685 µM (active).
On to `NCC(F)(F)C(F)(F)C(F)(F)C(F)(F)C(F)(F)C(F)(F)C(F)(F)C(F)(F)F`, for which the outcome in experiment [1] was “inactive”; in experiment [2] it was “inactive”; in experiment [3] it was “inactive”; in experiment [4] it was “inactive”; in the experiment with CD69, CD69 (gene 969), “inactive”.
As to `OCCCC(F)(F)C(F)(F)C(F)(F)C(F)(F)C(F)(F)C(F)(F)C(F)(F)C(F)(F)F`, the AC50 was 44.4 µM (active) and 42.1 µM (active) in experiment [1]; 40.8 µM (active) and 32.2 µM (active) in [2]; 16.7 µM (active) and 30 µM (active) in experiment [3]; 52.8 µM (active) and 52.3 µM (active) in [4]; 22.1 µM (active) and 43.1 µM (active) with CD69, CD69 (gene 969). Besides, the result in experiment [5], in experiment [6], in [7], in [8], in experiment [9] and in experiment [10] was inactive. Also, the result in [11], in experiment [12] and in experiment [13] was inactive.
For `C=C(C)C(=O)OCC(F)(F)C(F)(F)C(F)(F)C(F)F`, the outcome in experiment [1] was “inactive”; in [2] it was “inactive”; in [3] it was “inactive”; in [4], “inactive”; in the experiment with CD69, CD69 (gene 969), “inactive”. Moreover, the AC50 in the experiment with TTR (gene 7276) was 19 µM (active).
Take `O=S(=O)(Cl)C(F)(F)C(F)(F)C(F)(F)C(F)(F)C(F)(F)C(F)(F)C(F)(F)C(F)(F)F`: the outcome in [1] is “inactive”; in experiment [2], “inactive”; in experiment [3] it was “inactive”; in [4] it was “inactive”; with CD69, CD69 (gene 969), “inactive”; in experiment [8] it was “inactive”. For the same compound, the call in experiment [9], in experiment [10], in experiment [11], in experiment [12] and in experiment [13] was inactive. For the same compound, the AC50 in experiment [2] was 54.1 µM (active); with IYD (gene 389434), 100 µM (active); with TTR (gene 7276), 0.234 µM (active).
With `CCOC(=O)CC(=O)C(F)(F)C(F)(F)F`, the outcome in experiment [1] was “inactive”; in experiment [2], “inactive”; in experiment [3], “inactive”; in experiment [4] it was “inactive”; in the experiment with CD69, CD69 (gene 969), “inactive”; in experiment [8], “inactive”. The call in experiment [9], in experiment [10], in [11], in [12] and in experiment [13] was inactive. Moreover, the AC50 with TTR (gene 7276) was 49.8 µM (active).
Consider `NCC(F)(F)C(F)(F)C(F)(F)C(F)(F)C(F)(F)C(F)(F)F`, for which the outcome is “inactive” in experiment [1]; “inactive” in experiment [2]; “inactive” in experiment [3]; “inactive” in experiment [4]; “inactive” with CD69, CD69 (gene 969).
In the case of `O=C(Cl)C(F)(F)C(F)(F)C(F)(F)C(F)(F)C(F)(F)C(F)(F)C(F)(F)F`, the outcome in experiment [1] was “inactive”; in experiment [2], “inactive”; in experiment [3], “inactive”; in experiment [4], “inactive”; in the experiment with CD69, CD69 (gene 969), “inactive”. Further, in the experiment with TTR (gene 7276), the AC50 was 0.599 µM (active).
For the compound `O=C(O)C(F)(F)C(F)(F)C(F)(F)OC(F)(F)F`, the outcome in experiment [1] is “inactive”; in [2], “inactive”; in experiment [3], “inactive”; in experiment [4] it was “inactive”; with CD69, CD69 (gene 969), “inactive”; in [5], “inactive”. Besides, the call in experiment [6], in experiment [7], in experiment [8], in experiment [9], in experiment [10] and in experiment [11] was inactive. Besides, the call in experiment [12] and in experiment [13] was inactive. Moreover, the AC50 in the experiment with TTR (gene 7276) was 4.54 µM (active).
